# Experimental data from PubChem BioAssay AID449728 (The Scripps Research Institute Molecular Screening Center, 2010).
# Screen size: about 330,000 compounds; about 900 (0.27%) were called active. The sample holds actives, similar compounds and a random draw of the others, so the mix is not that of the screen. Unmarked numbers belong to inactive results.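 The calls were made as follows: active = inhibition above the campaign's mean inhibition across all tested compounds plus 3 SD (cut at about 9.9% in these data); inactive = the rest.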
# Assay: E. coli V3065 growth inhibition, primary screen, counter-screen for AddAB inhibitor project, absorbance, OD600 (AID 449728)
# Conditions: 18 h, at 11.9 µM, hits give high values
row,Structure (SMILES),inhibition
1,C/C(=N/O)c1ccc2ccc3ccccc3c2c1,1.2%
2,O=c1[nH]c(=O)n(-c2ccc(F)cc2)c(O)c1C=NCCN1CCCCC1,-0.49%
3,O=[N+]([O-])c1cnc2ccc3ccccc3c2c1,53.1% (active)
4,Cc1ccc(-n2c(-c3ccc([N+](=O)[O-])cc3)nc3ccccc3c2=O)cc1,-0.79%
5,COCCNC(=O)CN1C2CCC1CC(O)(c1cccnc1)C2 (stereo not given),-3.36%
